Bioassay records (PubChem BioAssay)
This is a sample that favours compounds with a hit; in the whole collection about 1.2% have one here.
AMA1 RON2 block: disrupts binding of P. falciparum AMA1 to RON2; AlphaScreen AMA1-biotinylated RON2 peptide binding; Potency, µM (highest dose often 58.2 µM), inactives show top-dose activity change, negative = inhibition, hits mostly inhibitors; hit rate 0.2% among 360,000;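 note: 0% = vehicle wells and -100% = peptide control; nearly all actives have a fitted effect of over 45% in size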
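AMA1 (3D7) with his tag at 25 nM final met compounds first, then biotinylated RON2 peptide at 25 nM; detection used donor plus acceptor beads, 10 µg/mL apiece, read by AlphaScreen after 30 min at room temperature.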
Giardia FBPA inh-1: Giardia lamblia aldolase inhibition; A8B2U2; purified Giardia FBPA; Potency, µM (titrated, usually from 59.6 µM), without a hit: at the top dose activity, negative = inhibition, usual class: inhibitors; hit rate 0.71% among 290,000; note: % is set by controls: 0 for no effect and ±100 for the full control effect; nearly all actives have a fitted effect of over 55% in size
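40 nM FBPA preincubated 10 min at RT with compound (up to 57.5 uM final), then substrate plus GAPDH/TPI/NAD/arsenate coupling and diaphorase/resazurin added. Fluorescence read after 20 min at RT, 525/598 nm.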
Tb PYK inh: T. brucei pyruvate kinase inhibition; Q57TT1; TbPYK enzyme, Kinase-Glo Plus ATP luminescence, 45 min; Potency, µM (highest dose often 76.8 µM), for inactives: at the highest dose activity, negative = inhibition, hits mostly inhibitors; hit rate 0.12% among 410,000; AID 624173; note: % is set by controls: 0 for no effect and ±100 for the full control effect; nearly all actives have a fitted effect of over 50% in size
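Enzyme and substrate buffer are dispensed first and compound is pin-transferred. ADP at 130 uM final then starts the reaction, which runs 45 min at room temperature. Detection reagent is added for 10 min before luminescence is imaged.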
NS1 function inh: influenza NS1 inhibition; AID 2326; hit rate 0.4% among 270,000; Potency, µM (top dose mostly 46.1 µM), for inactives: top-dose activity, positive = more growth; calls by dose curve; note: actives are rising curves; nearly all actives have a fitted effect of over 50% in size
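Recovery from NS1-induced slow growth read by OD600 in budding yeast switched to galactose assay medium (pH 6.0, -URA) at 1:100 dilution. Compound 23 nl per well; the matching strain lacking NS1 serves as control.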
LmPK inhibitor: LmPK (Leishmania mexicana) enzyme inhibition | Q27686 | purified LmPK, Kinase-Glo ATP luminescence, 1 h | Potency, µM (series often up to 57.5 µM), without a hit: at the highest dose activity change, negative = inhibition, usual class: inhibitors | hit rate 0.37% among 290,000 | AID 1721; note: % is set by controls: 0 for no effect and ±100 for the full control effect
Target sequence (Q27686 whole entry, looked up): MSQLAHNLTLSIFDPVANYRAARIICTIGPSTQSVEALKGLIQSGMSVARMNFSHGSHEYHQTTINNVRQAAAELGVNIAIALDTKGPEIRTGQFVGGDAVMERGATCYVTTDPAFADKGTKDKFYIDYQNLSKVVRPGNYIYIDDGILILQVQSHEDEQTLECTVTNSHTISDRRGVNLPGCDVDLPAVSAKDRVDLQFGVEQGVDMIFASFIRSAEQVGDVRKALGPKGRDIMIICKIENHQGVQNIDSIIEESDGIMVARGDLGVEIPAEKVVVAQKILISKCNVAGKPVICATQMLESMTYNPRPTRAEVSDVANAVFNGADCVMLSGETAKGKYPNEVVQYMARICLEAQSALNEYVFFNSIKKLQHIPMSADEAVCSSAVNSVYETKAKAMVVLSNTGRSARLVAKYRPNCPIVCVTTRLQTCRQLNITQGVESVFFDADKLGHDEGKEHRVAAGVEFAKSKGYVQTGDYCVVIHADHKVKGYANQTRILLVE
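In 50 mM imidazole pH 7.2 with 7 mM MgCl2, LmPK (0.1 nM) turned over PEP (0.5 mM) and ADP (0.1 mM) for 1 h at room temperature. Luciferase read-out of ATP.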
Giardia growth: inhibitors of Giardia lamblia growth; Giardia lamblia trophozoite growth inhibition; shares compounds with Giardia FBPA inh-1; hit rate 5% among 1,500; Potency, µM (series often up to 57.5 µM), without a hit: at the top dose activity change, negative = inhibition, hits mostly inhibitors; AID 2785;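 note: trophozoites exposed to compound for 48 h at 37 °C; % is set by controls: 0 for no effect and ±100 for the full control effect; nearly all actives have a fitted effect of over 70% in size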
Mammalian tox: mammalian cytotoxicity of Giardia aldolase inhibitor hits | shares compounds with Giardia FBPA inh-1 | mammalian cell viability counter-screen, qHTS | Potency, µM (titrated, usually from 57.5 µM), inactives show at the highest dose viability change, negative = toxicity, most hits filed as inhibitors | hit rate 4% among 1,500 | AID 2786;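 note: Chinese hamster ovary cells used as mammalian cytotoxicity surrogate; viability measured as cellular ATP by luminescence; compound exposure lasted 48 h before reading; % is set by controls: 0 for no effect and ±100 for the full control effect; nearly all actives have a fitted effect of over 60% in size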
Giardia FBPA inh-2: confirmation of Giardia fructose-bisphosphate aldolase inhibitors; hit rate 5% among 1,500; AID 2787; Potency, µM (doses to about 57.5 µM), without a hit: top-dose activity change, negative = inhibition, actives largely listed as inhibitors; purified Giardia aldolase enzyme activity, qHTS; shares compounds with Giardia FBPA inh-1; note: % is set by controls: 0 for no effect and ±100 for the full control effect; nearly all actives have a fitted effect of over 45% in size
Rabbit aldolase: blocks rabbit muscle aldolase in Giardia aldolase selectivity test; shares compounds with Giardia FBPA inh-1; Rabbit muscle FBPA enzyme inhibition, selectivity counter-screen; Potency, µM (doses to about 57.5 µM), for inactives: top-dose activity, negative = inhibition, most hits filed as inhibitors; hit rate 4% among 1,500; AID 2794; note: % is set by controls: 0 for no effect and ±100 for the full control effect; nearly all actives have a fitted effect of over 60% in size
Target sequence (P00883 whole entry, looked up): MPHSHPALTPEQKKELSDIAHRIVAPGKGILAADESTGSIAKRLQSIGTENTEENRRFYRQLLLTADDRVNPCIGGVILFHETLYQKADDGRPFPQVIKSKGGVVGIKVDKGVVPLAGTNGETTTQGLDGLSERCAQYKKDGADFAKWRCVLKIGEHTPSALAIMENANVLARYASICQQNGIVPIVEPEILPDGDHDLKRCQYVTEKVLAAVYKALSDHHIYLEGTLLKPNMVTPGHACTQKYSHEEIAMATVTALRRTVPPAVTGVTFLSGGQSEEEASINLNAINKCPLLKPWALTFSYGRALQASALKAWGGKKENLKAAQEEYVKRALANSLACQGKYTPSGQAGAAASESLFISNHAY
GAPDH counter: counter-screen for Giardia aldolase inhibitors: GAPDH coupling enzyme. shares compounds with Giardia FBPA inh-1. GAPDH coupling enzyme counterscreen, biochemical, qHTS. Potency, µM (doses to about 57.5 µM), for inactives: at the top dose activity change, negative = inhibition, hits mostly inhibitors. hit rate 6% among 1,500. AID 2795; note: % is set by controls: 0 for no effect and ±100 for the full control effect; nearly all actives have a fitted effect of over 55% in size
The depositor's hits bear a star; ? = inconclusive; · = not tested or not shown; [ ] = dose if it differs, or a comment. Unless noted, calls come from the whole dose curve; as a rule, active = well fitted curve in the direction sought with a large enough effect; inconclusive = small, poorly fitted or top-dose-only effect, or another doubt; inactive = no such curve, though single readings can be large; an effect the other way counts as inactive or inconclusive. Potency is the fitted concentration of half-maximal effect.

SMILES | AMA1 RON2 block | Giardia FBPA inh-1 | Tb PYK inh | NS1 function inh | LmPK inhibitor | Giardia growth | Mammalian tox | Giardia FBPA inh-2 | Rabbit aldolase | GAPDH counter
Cc1cc(C)c2nc(-c3ccccn3)cc(C(=O)NCCc3ccc(S(N)(=O)=O)cc3)c2c1 | -24% | 18µM* | -16% | · | 9% | 3%[10.4 µM] | -1% | -1% | 3% | 15%
c1ccc(-c2nn[nH]n2)nc1 | ? | 7.9µM* | -19% | -4% | -4% | 17%[38.3 µM] | 10% | -4% | 0% | -9%
O=C1C(c2c(O)[nH]c3ccccc23)=Nc2ccccc21 | -1% | 1% | -2% | · | ? | · | · | · | · | ·
CCOc1cc(/C=N/Nc2nc(=O)[nH]nc2C)ccc1O | 65% | ? | -2% | · | -12% | · | · | · | · | ·
Cc1cc(C)c(O)c(N)c1 | · | 20µM* | · | -6% | 2% | -5%[10.4 µM] | 5% | ? | ? | -28%
NC1=C(O)C(=O)C(c2ccccc2)O1 (stereo unspecified) | -4% | 16µM* | -12% | -4% | -8% | 6%[10.4 µM] | 5% | -24% | -13% | -22%
Cc1cc(NC(=O)CSc2nnc(C3COc4ccccc4O3)n2N)no1 (stereo unspecified) | 15% | 20µM* | -28% | 3% | 8% | -25% | 17% | -6% | 3% | -1%
COc1cccc(NC(=O)CN(C)CC(=O)Nc2ccc(C)cc2Cl)c1 | 2% | 14µM* | 18% | · | -1% | -27% | 16% | -2% | 5% | 6%
CC(=O)N1CCN(C(=S)NC(=O)c2c(-c3ccccc3Cl)noc2C)CC1 | 64% | 16µM* | -15% | · | 2% | 0%[10.4 µM] | 0% | -3% | 9% | 2%
Nc1nc2c(s1)CCc1c-2cnn1-c1ccccc1 | 8% | 0.4µM* | ? | -134% | 14µM* | ? | ? | 13µM* | 14µM* | 13µM*
Cc1ccc(S(=O)(=O)Nc2ccc(O)c(Sc3ncn[nH]3)c2)cc1 | 31% | -30% | 5% | 1% | 5% | · | · | · | · | ·
Cn1ncc(C(N)=O)c1NC(=S)NC(=O)c1ccc(Br)o1 | 44% | 16µM* | -6% | · | 0% | -7%[10.4 µM] | -9% | 1% | 5% | 8%
CC1CN(CCOCCSc2ccccc2)CC(C)O1 (stereo unspecified) | -2% | -6% | 3% | 2% | 0% | · | · | · | · | ·
CCn1c(NCc2ccc(N(C)C)cc2)nc2ccccc21 | -21% | 1% | -1% | -6% | -1% | · | · | · | · | ·
Oc1c(C(c2ccccc2)N2CCN(Cc3ccccc3)CC2)sc2nc(-c3ccco3)nn12 (stereo unspecified) | · | · | 1% | · | · | · | · | · | · | ·
CC(=O)c1ccc(NC(=O)c2noc3c2CCC3)cc1 | -19% | 1% | -3% | · | 1% | · | · | · | · | ·
O=C(Nc1ccc(N2CCOCC2)c(Cl)c1)c1ccc(Cl)cc1 | 1% | 16µM* | -2% | · | 0% | ? | -1% | ? | ? | ?
Cc1ccc(-n2c(=O)c3oc4ccccc4c3n(CC(=O)Nc3ccccc3)c2=O)cc1C | · | · | -12% | · | · | · | · | · | · | ·
CC(=O)N1C2(C=CC1(C)C(=O)NCc1ccc(C)o1)CCCCC2 (stereo unspecified) | · | -15% | · | · | · | · | · | · | · | ·
CC(C)(C)NC(=O)[C@H]1CN(Cc2cccnc2)CCN1C[C@@H](O)C[C@@H](Cc1ccccc1)C(=O)N[C@H]1c2ccccc2C[C@H]1O | · | -8% | -5% | · | · | · | · | · | · | ·
O=C(Nn1c(=S)[nH]c2ccccc2c1=O)c1ccncc1 | 100% | 16µM* | -6% | 4% | 0% | -8% | 10% | 0% | 0% | 1%
CCNC(=S)NS(=O)(=O)c1ccc(C)cc1 | 17% | 3.5µM* | -5% | -34% | 0% | 17%[38.3 µM] | -3% | 7% | 12% | -1%
COc1ccccc1CN1CCCC2(CCN(C(=O)c3cnccn3)CC2)C1 | · | 10% | -3% | · | · | · | · | · | · | ·
CCOC(=O)Cc1csc(NC(=O)CCC(=O)O)n1 | 6% | 4% | -6% | -1% | 7% | · | · | · | · | ·
CCOC(=O)c1cc(C#N)c(=S)[nH]c1C | 88% | -10% | ? | · | -6% | · | · | · | · | ·
SMILES | AMA1 RON2 block | Giardia FBPA inh-1 | Tb PYK inh | NS1 function inh | LmPK inhibitor | Giardia growth | Mammalian tox | Giardia FBPA inh-2 | Rabbit aldolase | GAPDH counter
CCOC(=O)c1ccc(N2CSC3=C(C#N)C(c4cccs4)CC(=O)N3C2)cc1 (stereo unspecified) | 33% | 20µM* | ? | -45% | 2% | 25% | -18% | -13% | -23% | -7%
NS(=O)(=O)c1ccc(NC(=S)NC2CCCCC2)cc1 | -1% | 10µM* | ? | 4% | -3% | -2%[38.3 µM] | ? | 40µM* | ? | 40µM*
CC(=O)OCCNc1cc(N2CCN(C)CC2)c2noc3c2c1C(=O)c1ccccc1-3 | ? | ? | ? | -2% | -23% | · | · | · | · | ·
CC1(C)[C@@H]2CC[C@@](C)(C2)[C@H]1OC(=O)c1ccccc1C(=O)O | · | · | · | 0% | · | · | · | · | · | ·
O=C(Nc1nccs1)C1CCCN1S(=O)(=O)c1ccc(Cl)cc1 (stereo unspecified) | 0% | -3% | -5% | 3% | 5% | · | · | · | · | ·
CCC1CCCCN1S(=O)(=O)c1ccc(C(=O)Nc2nnc(C3CC3)o2)cc1 (stereo unspecified) | 47% | 25µM* | 4% | -53% | 7% | 11%[10.4 µM] | -16% | 6% | 13% | 7%
CCCCc1nc2c(c3c1C[C@H](C)OC3)CN(C(=O)c1cccnc1)CC2 | · | 0%[12.9 µM] | · | · | -4%[11.5 µM] | · | · | · | · | ·
Clc1ccc(N=c2ssnc2Cl)nc1 | 12% | 0% | ? | 0% | 2% | · | · | · | · | ·
COc1ccc(CNC(=O)CN(c2ccc(C(C)C)cc2)S(=O)(=O)c2c(C)nn(C)c2C)cc1 | · | · | -2% | · | · | · | · | · | · | ·
Cc1ccc(S(=O)(=O)N2CCN(C(=O)CSc3nnc(C)c(=O)[nH]3)CC2)cc1 | -14% | 28µM* | -15% | -4% | 18% | ? | 5% | 6% | 14% | 22%
Cc1c(NN=C(C#N)C#N)c(=O)n(-c2ccccc2)n1C | 47% | 25µM* | -5% | · | 9% | 17% | 21% | 1% | 2% | 5%
CS(=O)(=O)N1CCC2(CC1)CN(C(c1ccccc1)c1ccccc1)C2 | · | -1% | -1% | · | · | · | · | · | · | ·
